What was measured:
[1] = system: Epidermal growth factor receptor (Homo sapiens), P00533 [T790M]; settings: at 1 µM
[2] = system: Epidermal growth factor receptor (Homo sapiens), P00533 [L858R,T790M]; settings: at 0.1 µM
[3] = system: Epidermal growth factor receptor (Homo sapiens), P00533 [L858R,T790M]; settings: at 1 µM
[4] = molecular target: Ephrin type-A receptor 2 (Homo sapiens) (UniProt P29317); settings: at 0.1 µM
[5] = molecular target: Ephrin type-A receptor 2 (Homo sapiens) (UniProt P29317); settings: at 1 µM
[6] = molecular target: T1, Ephrin type-A receptor 3 (Homo sapiens) (UniProt P29320); settings: at 0.1 µM
T1 sequence (whole entry): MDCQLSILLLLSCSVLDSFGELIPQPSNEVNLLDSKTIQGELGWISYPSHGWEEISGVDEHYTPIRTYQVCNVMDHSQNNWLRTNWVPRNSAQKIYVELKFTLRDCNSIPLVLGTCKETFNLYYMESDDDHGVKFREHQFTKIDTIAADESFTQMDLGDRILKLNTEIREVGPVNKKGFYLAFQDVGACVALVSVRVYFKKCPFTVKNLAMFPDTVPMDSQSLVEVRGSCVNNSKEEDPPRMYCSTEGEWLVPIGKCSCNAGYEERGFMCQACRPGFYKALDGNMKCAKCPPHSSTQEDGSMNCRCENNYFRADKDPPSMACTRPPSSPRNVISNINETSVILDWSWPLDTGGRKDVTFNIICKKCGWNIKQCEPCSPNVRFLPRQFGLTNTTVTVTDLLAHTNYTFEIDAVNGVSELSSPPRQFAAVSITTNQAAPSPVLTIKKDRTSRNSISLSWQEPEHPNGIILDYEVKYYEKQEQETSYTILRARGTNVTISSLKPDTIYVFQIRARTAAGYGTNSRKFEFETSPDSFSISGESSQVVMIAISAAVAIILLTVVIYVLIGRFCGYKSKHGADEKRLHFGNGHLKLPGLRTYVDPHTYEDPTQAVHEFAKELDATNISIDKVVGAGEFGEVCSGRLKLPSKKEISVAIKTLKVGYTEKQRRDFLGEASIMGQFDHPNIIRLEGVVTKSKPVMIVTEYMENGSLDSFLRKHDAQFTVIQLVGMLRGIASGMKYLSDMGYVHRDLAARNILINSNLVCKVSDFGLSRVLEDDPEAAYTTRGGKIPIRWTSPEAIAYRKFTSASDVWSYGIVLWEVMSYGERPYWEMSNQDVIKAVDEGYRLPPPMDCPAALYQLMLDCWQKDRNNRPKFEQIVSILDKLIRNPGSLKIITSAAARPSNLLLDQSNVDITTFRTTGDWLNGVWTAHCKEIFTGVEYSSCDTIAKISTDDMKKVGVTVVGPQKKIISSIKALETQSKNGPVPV

[7] = molecular target: T1, Ephrin type-A receptor 3 (Homo sapiens); settings: at 1 µM
[8] = molecular target: Ephrin type-A receptor 4 (Homo sapiens) (UniProt P54764); settings: at 0.1 µM
[9] = molecular target: Ephrin type-A receptor 4 (Homo sapiens) (UniProt P54764); settings: at 1 µM
[10] = molecular target: T2, Ephrin type-B receptor 2 (Homo sapiens) (UniProt P29323); settings: at 0.1 µM;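 also: reported as mean inhibition of EPHB2, from the GSK PKIS dataset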
T2 sequence (whole entry): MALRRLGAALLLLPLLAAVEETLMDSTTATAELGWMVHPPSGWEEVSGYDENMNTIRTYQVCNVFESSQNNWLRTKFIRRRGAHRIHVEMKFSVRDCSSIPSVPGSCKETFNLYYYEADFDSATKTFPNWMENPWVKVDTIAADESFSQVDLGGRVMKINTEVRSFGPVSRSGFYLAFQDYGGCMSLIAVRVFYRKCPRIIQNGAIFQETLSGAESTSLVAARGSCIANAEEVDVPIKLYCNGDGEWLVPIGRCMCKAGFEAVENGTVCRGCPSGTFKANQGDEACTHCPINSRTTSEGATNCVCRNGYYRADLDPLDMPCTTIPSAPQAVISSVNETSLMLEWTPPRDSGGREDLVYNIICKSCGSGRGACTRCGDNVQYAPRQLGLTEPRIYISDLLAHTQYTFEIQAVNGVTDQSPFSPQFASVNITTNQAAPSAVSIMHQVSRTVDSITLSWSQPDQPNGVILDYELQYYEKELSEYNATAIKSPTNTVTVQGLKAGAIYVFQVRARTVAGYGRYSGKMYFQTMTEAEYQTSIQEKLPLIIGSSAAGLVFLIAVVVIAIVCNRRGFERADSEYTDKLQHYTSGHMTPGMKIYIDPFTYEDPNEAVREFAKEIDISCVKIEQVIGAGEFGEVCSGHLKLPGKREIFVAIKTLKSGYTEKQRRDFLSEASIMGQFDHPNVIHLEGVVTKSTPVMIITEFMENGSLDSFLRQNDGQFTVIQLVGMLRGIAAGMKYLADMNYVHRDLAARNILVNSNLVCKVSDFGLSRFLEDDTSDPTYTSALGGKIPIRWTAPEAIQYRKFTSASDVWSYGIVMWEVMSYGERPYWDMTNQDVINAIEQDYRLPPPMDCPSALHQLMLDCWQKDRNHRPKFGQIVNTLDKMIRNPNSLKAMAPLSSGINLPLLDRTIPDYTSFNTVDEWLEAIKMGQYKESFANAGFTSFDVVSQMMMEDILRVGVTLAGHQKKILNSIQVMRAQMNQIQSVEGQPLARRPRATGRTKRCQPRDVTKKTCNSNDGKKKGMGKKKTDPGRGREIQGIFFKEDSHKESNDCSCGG

Epidermal growth factor receptor (Homo sapiens), P00533 [L858R,T790M], sequence (P00533 whole entry T790M/L858R, looked up): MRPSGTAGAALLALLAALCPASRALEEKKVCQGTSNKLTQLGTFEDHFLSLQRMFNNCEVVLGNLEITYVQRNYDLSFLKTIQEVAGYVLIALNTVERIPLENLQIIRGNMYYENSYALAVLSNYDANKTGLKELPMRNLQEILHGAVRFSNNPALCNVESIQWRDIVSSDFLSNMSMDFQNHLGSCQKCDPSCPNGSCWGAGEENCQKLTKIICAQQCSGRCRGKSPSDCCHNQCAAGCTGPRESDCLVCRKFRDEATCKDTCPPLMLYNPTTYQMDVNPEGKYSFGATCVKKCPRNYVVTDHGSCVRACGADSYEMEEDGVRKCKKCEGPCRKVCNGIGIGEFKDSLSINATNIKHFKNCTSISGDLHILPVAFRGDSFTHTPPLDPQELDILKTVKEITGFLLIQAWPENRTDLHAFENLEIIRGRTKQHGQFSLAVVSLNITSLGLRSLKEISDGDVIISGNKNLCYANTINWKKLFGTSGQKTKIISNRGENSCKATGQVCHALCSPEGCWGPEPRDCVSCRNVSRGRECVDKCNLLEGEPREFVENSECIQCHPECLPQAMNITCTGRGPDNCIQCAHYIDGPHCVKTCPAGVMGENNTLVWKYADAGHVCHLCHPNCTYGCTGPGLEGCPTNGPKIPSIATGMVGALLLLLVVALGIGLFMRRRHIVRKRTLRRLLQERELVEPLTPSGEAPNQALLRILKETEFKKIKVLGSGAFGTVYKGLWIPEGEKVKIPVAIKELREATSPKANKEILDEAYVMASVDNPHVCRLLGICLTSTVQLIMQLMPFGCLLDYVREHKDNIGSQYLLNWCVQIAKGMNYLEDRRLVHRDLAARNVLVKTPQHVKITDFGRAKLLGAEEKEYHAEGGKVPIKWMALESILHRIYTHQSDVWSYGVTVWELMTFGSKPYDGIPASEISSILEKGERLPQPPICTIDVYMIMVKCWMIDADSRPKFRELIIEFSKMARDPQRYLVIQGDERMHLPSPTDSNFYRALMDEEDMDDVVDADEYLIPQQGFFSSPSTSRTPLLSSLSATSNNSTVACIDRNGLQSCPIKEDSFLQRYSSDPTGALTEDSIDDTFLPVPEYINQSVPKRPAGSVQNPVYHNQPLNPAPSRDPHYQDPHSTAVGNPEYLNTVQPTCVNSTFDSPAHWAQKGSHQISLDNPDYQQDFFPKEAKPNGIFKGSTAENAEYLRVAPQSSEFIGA
Ephrin type-A receptor 4 (Homo sapiens), sequence (P54764 whole entry): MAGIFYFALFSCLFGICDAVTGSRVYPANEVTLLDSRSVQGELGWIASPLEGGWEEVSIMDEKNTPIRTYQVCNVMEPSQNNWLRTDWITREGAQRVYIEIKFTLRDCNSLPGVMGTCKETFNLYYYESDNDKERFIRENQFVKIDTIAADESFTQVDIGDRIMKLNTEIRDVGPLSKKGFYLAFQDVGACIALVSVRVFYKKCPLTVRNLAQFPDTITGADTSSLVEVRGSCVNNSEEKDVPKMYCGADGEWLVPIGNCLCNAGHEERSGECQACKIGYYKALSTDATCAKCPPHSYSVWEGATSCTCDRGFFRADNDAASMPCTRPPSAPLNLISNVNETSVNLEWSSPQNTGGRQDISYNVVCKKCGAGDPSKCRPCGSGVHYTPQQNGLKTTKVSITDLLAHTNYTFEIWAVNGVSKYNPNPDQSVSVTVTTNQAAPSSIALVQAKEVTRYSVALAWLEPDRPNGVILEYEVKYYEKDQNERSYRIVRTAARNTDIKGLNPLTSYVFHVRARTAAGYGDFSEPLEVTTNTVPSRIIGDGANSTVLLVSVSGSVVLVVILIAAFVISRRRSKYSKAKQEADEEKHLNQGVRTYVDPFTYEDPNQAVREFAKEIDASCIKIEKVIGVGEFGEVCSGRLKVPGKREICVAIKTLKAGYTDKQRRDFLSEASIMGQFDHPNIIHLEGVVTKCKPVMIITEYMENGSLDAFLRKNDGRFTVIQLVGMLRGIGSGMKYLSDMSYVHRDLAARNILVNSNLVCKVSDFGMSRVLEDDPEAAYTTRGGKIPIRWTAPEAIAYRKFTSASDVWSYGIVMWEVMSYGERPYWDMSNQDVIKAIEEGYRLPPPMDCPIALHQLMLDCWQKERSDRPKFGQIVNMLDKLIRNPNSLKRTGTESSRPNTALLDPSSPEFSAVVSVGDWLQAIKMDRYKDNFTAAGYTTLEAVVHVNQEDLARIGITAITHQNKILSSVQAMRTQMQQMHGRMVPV
Epidermal growth factor receptor (Homo sapiens), P00533 [T790M], sequence (P00533 whole entry T790M): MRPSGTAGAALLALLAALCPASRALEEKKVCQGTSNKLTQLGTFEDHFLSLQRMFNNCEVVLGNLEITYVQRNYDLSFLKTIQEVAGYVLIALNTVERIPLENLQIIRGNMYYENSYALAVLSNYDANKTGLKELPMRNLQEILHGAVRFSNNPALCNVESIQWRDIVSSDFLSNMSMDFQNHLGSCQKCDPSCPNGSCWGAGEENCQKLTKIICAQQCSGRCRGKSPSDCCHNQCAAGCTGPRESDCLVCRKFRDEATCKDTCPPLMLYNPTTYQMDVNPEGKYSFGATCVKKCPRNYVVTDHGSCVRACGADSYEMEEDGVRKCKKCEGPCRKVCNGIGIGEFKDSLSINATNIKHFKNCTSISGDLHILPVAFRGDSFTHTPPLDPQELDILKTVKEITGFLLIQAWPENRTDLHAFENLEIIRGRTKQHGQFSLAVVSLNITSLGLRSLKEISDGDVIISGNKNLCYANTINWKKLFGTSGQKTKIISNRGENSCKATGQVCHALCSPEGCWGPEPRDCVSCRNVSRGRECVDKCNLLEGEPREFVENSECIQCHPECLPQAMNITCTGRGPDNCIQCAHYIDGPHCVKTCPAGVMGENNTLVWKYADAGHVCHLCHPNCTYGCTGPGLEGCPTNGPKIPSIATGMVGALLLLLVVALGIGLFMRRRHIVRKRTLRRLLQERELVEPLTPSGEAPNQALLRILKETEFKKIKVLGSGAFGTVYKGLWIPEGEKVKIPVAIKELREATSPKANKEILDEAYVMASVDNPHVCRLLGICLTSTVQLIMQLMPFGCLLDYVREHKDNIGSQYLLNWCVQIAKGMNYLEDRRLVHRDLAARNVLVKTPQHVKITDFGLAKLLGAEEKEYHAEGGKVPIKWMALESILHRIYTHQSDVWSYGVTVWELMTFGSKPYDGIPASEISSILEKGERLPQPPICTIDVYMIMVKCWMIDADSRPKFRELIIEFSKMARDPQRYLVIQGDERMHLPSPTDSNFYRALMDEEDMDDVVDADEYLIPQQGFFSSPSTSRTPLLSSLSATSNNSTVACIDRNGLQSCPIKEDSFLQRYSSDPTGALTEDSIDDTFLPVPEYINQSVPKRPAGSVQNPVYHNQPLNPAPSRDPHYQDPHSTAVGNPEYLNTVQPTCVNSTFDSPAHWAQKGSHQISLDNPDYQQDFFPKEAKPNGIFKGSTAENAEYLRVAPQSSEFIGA
Ephrin type-A receptor 2 (Homo sapiens), sequence (P29317 whole entry): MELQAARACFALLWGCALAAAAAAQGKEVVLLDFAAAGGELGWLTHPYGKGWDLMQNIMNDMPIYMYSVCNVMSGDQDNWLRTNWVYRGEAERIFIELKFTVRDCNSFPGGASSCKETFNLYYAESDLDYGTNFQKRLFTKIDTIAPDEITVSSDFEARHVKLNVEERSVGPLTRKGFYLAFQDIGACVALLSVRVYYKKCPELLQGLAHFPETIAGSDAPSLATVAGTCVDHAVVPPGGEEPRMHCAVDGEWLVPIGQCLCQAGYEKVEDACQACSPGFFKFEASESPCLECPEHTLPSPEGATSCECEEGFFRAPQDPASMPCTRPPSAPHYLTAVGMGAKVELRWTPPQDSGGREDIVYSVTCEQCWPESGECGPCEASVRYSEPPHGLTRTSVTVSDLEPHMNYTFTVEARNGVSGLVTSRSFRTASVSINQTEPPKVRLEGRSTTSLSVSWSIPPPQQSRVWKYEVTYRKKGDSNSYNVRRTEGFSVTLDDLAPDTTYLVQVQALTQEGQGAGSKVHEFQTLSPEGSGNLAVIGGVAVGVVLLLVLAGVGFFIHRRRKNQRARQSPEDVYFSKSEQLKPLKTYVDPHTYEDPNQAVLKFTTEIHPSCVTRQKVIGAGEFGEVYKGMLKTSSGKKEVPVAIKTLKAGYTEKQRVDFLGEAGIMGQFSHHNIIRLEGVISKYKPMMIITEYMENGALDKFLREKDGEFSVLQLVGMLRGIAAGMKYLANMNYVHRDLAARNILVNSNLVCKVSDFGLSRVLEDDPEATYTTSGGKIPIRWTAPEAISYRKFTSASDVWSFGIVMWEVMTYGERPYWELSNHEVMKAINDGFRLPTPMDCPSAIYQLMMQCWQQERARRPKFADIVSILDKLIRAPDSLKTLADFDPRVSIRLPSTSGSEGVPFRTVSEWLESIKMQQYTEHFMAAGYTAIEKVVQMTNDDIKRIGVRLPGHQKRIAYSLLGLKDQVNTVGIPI

| SMILES | inhibition [1] | inhibition [2] | inhibition [3] | inhibition [4] | inhibition [5] | inhibition [6] | inhibition [7] | inhibition [8] | inhibition [9] | inhibition [10] |
| --- | --- | --- | --- | --- | --- | --- | --- | --- | --- | --- |
| [O-][S+]1CCN(Cc2ccc(-c3ccc4ncnc(Nc5ccc(OCc6cccc(F)c6)c(Cl)c5)c4c3)o2)CC1 | 22% | 1.22% | 5.52% | 1.19% | 0.52% | 5.19% | 2.42% | 7.3% | 11.6% | 9.52% |
| COC(=O)Nc1nc2ccc(Oc3ccc(NC(=O)Nc4cccc(Cl)c4)cc3)cc2[nH]1 | -0.68% | -2.96% | 0.71% | 7.68% | 41.2% | 4.1% | 8.5% | 22.3% | 62.9% | 36.9% |
| COC(=O)Nc1nc2ccc(S(=O)(=O)c3ccc(NC(=O)Nc4cc(C(F)(F)F)ccc4F)cc3)cc2[nH]1 | 0.19% | 0.89% | -0.68% | 2.49% | 6.48% | 3.46% | 4.35% | 4.8% | 9.4% | 6.82% |
| CNC(=O)c1cccc(C#Cc2cncnc2Nc2ccc(OCc3cccc(F)c3)c(Cl)c2)c1 | 4.1% | -0.69% | 1.65% | 2.11% | -0.11% | 1.08% | 0.39% | 5.81% | 6.8% | 3.54% |
| CS(=O)(=O)CCNCc1ccc(-c2ccc3ncnc(Nc4ccc(OCc5ccccc5)c(C(F)(F)F)c4)c3c2)o1 | 2.12% | 3.43% | 0.97% | 2.24% | 0.59% | 8.45% | 2.73% | 6.33% | 7.84% | 7.71% |
| O=S(=O)(CCNCc1ccc(-c2ccc3ncnc(Nc4ccc(OCc5cccc(F)c5)c(Cl)c4)c3c2)o1)c1ccccc1 | 6.26% | 1.22% | 1.97% | 1.86% | 1.73% | 4.61% | 6.18% | 5.63% | 13.3% | 14.7% |
| CN(C)CCOc1ccc(-c2nc(-c3ccncc3)c(-c3ccc4c(c3)CC/C4=N\O)[nH]2)cc1 | 2.29% | 2.36% | 6.66% | 1.49% | 0.74% | 2.42% | 3.57% | 6.96% | 9.28% | 5.22% |
| N#Cc1c(NC(=O)CN2CCOCC2)sc2c1CCCC2 | 4.76% | 2.42% | 4.77% | 1.79% | 1.43% | 5.54% | 6.42% | 7.58% | 13.1% | 8.79% |
| O=C(Nc1n[nH]c2cc(-c3ccc(F)cc3)ccc12)C1CC1 | 1.6% | 1.46% | 1.41% | -2.34% | -1.62% | 2.89% | 4.36% | 7.63% | 4.17% | 6.99% |
| COc1ccc(-c2cc3c(N)ncnc3o2)cc1 | -2.06% | -0.41% | -0.81% | -3.93% | -2.53% | -3.56% | -2.59% | -2.85% | 1.4% | -3.46% |
| CCCN(CCS(C)(=O)=O)Cc1ccc(-c2ccc3ncnc(Nc4ccc(OCc5cccc(F)c5)c(Cl)c4)c3c2)o1 | 8.75% | -1% | 3.75% | -2.13% | -0.4% | 2.56% | 2.25% | 5.97% | 5.71% | 4.71% |
| CCn1c(-c2nonc2N)nc2cnc(Oc3cccc(NC(=O)c4ccc(N(C)C)cc4)c3)cc21 | 0.52% | -1.54% | -0.4% | -2.08% | -3.39% | 2.26% | 4.01% | 4.68% | -0.31% | 5.07% |
| N#Cc1c(NC(=O)c2ccc(F)cc2)sc2c1CCCC2 | -0.08% | -2.24% | 0.47% | -2.58% | -2.61% | 1.47% | 2.8% | 4.24% | 2.26% | 2.69% |
| CCn1c(-c2nonc2N)nc2c(C#CC(C)(C)O)nc(OC[C@H](N)c3ccccc3)cc21 | 4.71% | 0.92% | 2.55% | 0.4% | -0.31% | 2.11% | 1.87% | 5.06% | 4.87% | 0.04% |
| NS(=O)(=O)c1ccc(N/N=C2\C(=O)Nc3ccc4ncccc4c32)cc1 | -0.36% | 1.77% | 5.28% | 1.99% | 9.56% | 5.42% | 12.4% | 8.83% | 31% | 8.06% |
| CS(=O)(=O)CCNCc1coc(-c2ccc3ncnc(Nc4ccc(OCc5ccccc5)cc4)c3c2)c1 | 10.3% | -2.4% | 4.59% | 2.56% | 0.15% | 7.79% | 5.01% | 8.01% | 5.86% | 3.86% |
